# Reference: PubChem BioAssay AID372 (MTDP, 2006)
# Hit rate of the full screen: of about 100,000 compounds, about 770 (0.77%) were called active. Many of the other results were omitted from the sample, so actives are more common in it than they were. A number with no mark means an inactive call. No stated cut-off is given here; in the data, active means inhibition above about 50%; inactive means the rest.
# Molecular target: Gag-Pol polyprotein (Human immunodeficiency virus type 1 group M subtype B (isolate HXB2)) (UniProt P04585)
# Assay: RNase H inhibition, HIV 1 Gag Pol polyprotein, FRET biochemical assay, screening (AID 372)
# Settings: HIV-1 RT RNase H, FRET RNA/DNA substrate fluorescence; at 10 µM; hits give high values
row,SMILES,inhibition
1,COc1ccc(CN2C(=O)NC(=O)/C(=C\C=C\c3ccccc3)C2=O)cc1,10%
2,O=C(/C=C/c1cc(Br)cs1)Nc1ccccc1,11%
3,Cc1ccc(-c2ccccc2)n1-c1ccc(O)c(C(=O)O)c1,6%
4,COc1ccc(NC(=O)c2nn3c(C(F)(F)F)cc(-c4ccco4)nc3c2Cl)c(OC)c1,13%
5,O=C1CC(c2ccccc2)CC(O)=C1C=NCc1ccc(F)cc1 (configuration not stated),8%
6,COC(=O)c1ccccc1NC(=O)COc1ccc2ccccc2c1,38%
7,O=C1/C(=C/c2cccc(O)c2)SC(=S)N1c1ccc(O)cc1,26%
8,CC(C)c1ccccc1OCCCN1CCCC1,3%
9,COc1ccc(CCN=C(Nc2ccccc2)SC2CC(=O)N(c3ccccc3)C2=O)cc1 (configuration not stated),6%
10,O=C1NC(=O)N(c2cccc(F)c2)C(=O)/C1=C/c1cccn1-c1ccc(Cl)cc1,59% (active)
11,O=C(COc1ccc2ccccc2c1)N/N=C/c1ccccc1Br,13%
12,COc1cc(C(=O)N/C(=C/c2ccco2)C(=O)Nc2ccccc2)cc(OC)c1OC,9%
13,CCSc1nc2c(C)c(O)c(C)cc2[nH]1,0%
14,COc1ccc(N2C(=O)/C(=C/c3cn(Cc4ccccc4)c4ccccc34)C(=O)NC2=S)cc1,15%
15,O=C(NNC(=O)c1cccc(C#Cc2ccccc2)c1)c1ccc(Br)cc1,46%
16,Cc1ccc(NC(=O)C2CC(=O)N(c3ccc(Br)cc3)C2)cc1Cl (configuration not stated),5%
17,NC1=NC(=O)/C(=C/c2ccc(OC(=O)c3cccc4ccccc34)cc2)S1,20%
18,O=C(CSc1nc2ccccc2s1)NC1CCCCC1,0%
19,Cc1cc(-c2ccc(C)o2)c(C#N)c(SCC(=O)c2ccccc2)n1,1%
20,CCOCCOC(=O)C1=C(C)NC2=C(C(=O)CC(c3ccc(OC)cc3)C2)C1c1cccc(OC)c1OC (configuration not stated),5%
21,CCOc1ccc(C(=O)Nc2cccc(-c3nc4cc(C)ccc4o3)c2C)cc1Br,11%

row,SMILES,inhibition
1,CC(C)(C)C(=O)CC(=O)c1ccccc1,10%
2,CCOC(=O)c1c(N)sc(C(=O)Nc2ccc(OC)cc2)c1C,9%
3,COc1ccc2c(c1)CC/C(=C\c1ccc([N+](=O)[O-])cc1)C2=O,4%
4,CCOC(=O)C1=C(C)N=c2s/c(=C\c3ccc(-c4ccc(OC)cc4[N+](=O)[O-])o3)c(=O)n2C1c1ccc(C)cc1 (configuration not stated),44%
5,Cc1cccc(-c2nc3cc(NC(=O)Cc4ccc(Cl)cc4)ccc3o2)c1,53% (active)
6,Cc1cc2nc(-c3ccc(NC(=O)c4cccc([N+](=O)[O-])c4C)cc3)oc2cc1C,15%
7,O=[N+]([O-])c1ccc2nc3c([nH]c4ccccc43)c(Cl)c2c1,58% (active)
8,O=C(Nc1cccc(Cl)c1Cl)c1ccc(-c2cccc(Cl)c2)o1,37%
9,Cc1ccc2c(c1)C1C=CCC1C(C(=O)O)N2 (configuration not stated),27%
10,COc1ccc(Cc2cnc(NC(=O)c3ccccc3Cl)s2)cc1,11%
11,Cc1cccc(C(=O)NN=C2CCCCC2)c1,7%
12,CCCCOc1ccc2c(C(F)(F)F)cc(=O)oc2c1,9%
13,O=C1NC(=O)C(=Cc2cn(-c3ccccc3)nc2-c2ccc(Cl)cc2)C(=O)N1,41%
14,O=C(c1c(Cl)cccc1Cl)N1CCN(c2ccc(F)cc2)CC1,54% (active)
15,Cc1nnc(SCc2ccc(F)cc2)s1,0%
16,Cc1cccnc1NS(=O)(=O)c1cc(Cl)ccc1Cl,10%
17,N#Cc1c(-c2ccccc2)cc(-c2ccco2)c(C#N)c1N,18%
18,Cc1ccc(-n2nc3cc(C)c(NC(=O)c4ccc([N+](=O)[O-])cc4Cl)cc3n2)cc1,0%
19,COc1ccc(NC(=O)n2nc(C(F)(F)F)nc2N)cc1,0%
20,Cc1cc(=O)oc2cc(OCC(=O)c3ccc(Cl)cc3)ccc12,19%
21,Cc1ccc(C(C)C)c(OCC(=O)N2CCN(c3ccc([N+](=O)[O-])cc3Cl)CC2)c1,21%

row,SMILES,inhibition
1,CCCCCN1C(=O)/C(=C2\SC(=S)N(c3ccc(Br)cc3)C2=O)c2ccccc21,16%
2,COc1cc(CN2CCN(Cc3ccc(OC)c(OC)c3OC)CC2)cc(OC)c1OC,4%
3,O=C(/C=C/c1ccco1)/C=C/c1ccc(-c2ccc(Br)cc2)o1,33%
4,COc1ccc(C2CC(=O)C3=C(C2)NC(C)=C(C(=O)OCc2ccccc2)C3c2cc(OC)c(OC)c(OC)c2)cc1 (configuration not stated),10%
5,CCOc1cc(C=O)cc(Br)c1OCc1ccc([N+](=O)[O-])cc1,28%
6,O=C1NC(=O)N(c2ccccc2F)C(=O)/C1=C/c1ccc(I)o1,0%
7,Cc1cccc(C(=O)N2N=C(c3ccc(F)cc3)CC2(O)C(F)(F)F)c1 (configuration not stated),0%
8,Oc1ccccc1-c1nc(-c2ccccc2)c(-c2cccs2)[nH]1,12%
9,COc1cc(/C=C2\SC(=S)N(Nc3ccccc3)C2=O)cc(OC)c1OC,4%
10,COc1ccc(OCCCOc2ccccc2Br)cc1,12%
11,O=C(COc1ccc(Br)cc1)Nc1ccc(F)cc1F,0%
12,C/C(=N/NC(=O)C1COc2cc3ccccc3cc2O1)c1ccc([N+](=O)[O-])cc1 (configuration not stated),10%
13,COc1ccccc1CC(=O)Nc1nccs1,14%
14,N#C/C(=C/c1ccc(Sc2ccccc2)o1)C(=O)NCc1ccccc1,25%
15,Cc1ccc(/C=C2/SC(=S)N(CCCC(=O)Nc3cc(Cl)ccc3O)C2=O)cc1,16%
16,Cc1ccc(-c2cc(C(F)(F)F)n3nc(C(N)=O)c(Cl)c3n2)cc1,11%
17,Cc1ccc2nc(-c3ccc(NC(=S)NC(=O)c4cccc(F)c4)cc3)sc2c1,56% (active)
18,COC(=O)C1=C(C(=O)OC)SC(=C2C(=S)C(C)(C)Nc3ccc(C(c4ccccc4)(c4ccccc4)c4ccccc4)cc32)S1,53% (active)
19,Fc1ccccc1OCCn1ccnc1,7%
20,O=C(COc1ccc(Br)cc1Cl)Nc1cc(Cl)ccc1Cl,8%
